Screens: PubChem, National Center for Advancing Translational Sciences (NCATS)
This is a sample that favours compounds with a hit; in the whole collection about 7.5% have one here.
SMN2 splice up = qHTS Assay for Enhancers of SMN2 Splice Variant Expression; Potency, µM (top dose mostly 46.1 µM), for inactives: at the highest dose activity change, positive = activation, most hits filed as activators; 2.8% of 210,000 active; HEK293 SMN2-luciferase splicing reporter, luminescence, 30-36 h; also: % of control where 0% means no effect; nearly all actives have a fitted effect of over 55% in size
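HEK293 cells carry an SMN2 minigene-luciferase reporter in which exon 7 inclusion puts luciferase in frame. Cells were seeded at 2000 cells/well, attached for 10-12 hours, then exposed to compounds for 30-36 hours at 37C before ONE-Glo luminescence.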
Luc counter = Counterscreen for Luciferase (Kinase-Glo TM) Inhibition. Potency, µM (doses to about 38.3 µM), inactives show at the top dose activity change, negative = inhibition, usual class: inhibitors. 0.28% of 200,000 active. Kinase-Glo luciferase, ATP luminescence, 8 min. Luciferin 4-monooxygenase (Photuris pensylvanica), Q27757; also: % is scaled to controls: 0 for no effect and ±100 for the full control effect; nearly all actives have a fitted effect of over 60% in size
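Recombinant Kinase-Glo luciferase, 10 uM ATP (linear range), luciferin; imidazole pH 7.2 / KCl / MgCl2 / Tween / BSA buffer; 8 min RT; luminescence.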
ELG1 genotoxic = qHTS screen for small molecules that induce genotoxicity in human embryonic kidney (HEK293T) cells expressing luciferase-tagged ELG1; HEK293T ELG1-luciferase reporter, luminescence, 16 h; Potency, µM (titrated, usually from 46 µM), for the others: at the highest dose activity change, positive = activation, actives largely listed as activators; 1.3% of 330,000 active; AID 504466, 2011; also: % of control where 0% means no effect; nearly all actives have a fitted effect of over 60% in size
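HEK293T cells expressing luciferase-tagged ELG1 were treated with compound or DMSO for 16 hr at 37°C. Luciferase activity was then read after 30 min with ONE-Glo at room temperature; rising signal flags genetic stress.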
Rab9 prom act = qHTS Assay for Rab9 Promoter Activators; 2.8% of 320,000 active; AID 485297, 2010; Huh7 Rab9 promoter-luciferase reporter, luminescence, 24 h; Potency, µM (highest dose often 9.22 µM), for the others: at the top dose activation, negative = inhibition, most hits filed as activators; also: % of control where 0% means no effect; nearly all actives have a fitted effect of over 60% in size
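Stable Rab9-luc Huh7, 1500 cells/well, 2 h settle; cmpd in DMSO, 24 h, 37 °C/5% CO2; luciferase reagent 10 min RT; luminescence.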
FLuc counter = qHTS profiling assay for firefly luciferase inhibitor/activator using purifed enzyme and Km concentrations of substrates (counterscreen for miR-21 project). Luciferin 4-monooxygenase (Photinus pyralis), P08659. purified FLuc, Km substrates, luminescence inhibition. Potency, µM (series often up to 57.5 µM), for the others: at the highest dose activity change, negative = inhibition, hits mostly inhibitors. 6.9% of 360,000 active;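 also: plate controls were vehicle for no effect and reference inhibitor for full effect; nearly all actives have a fitted effect of over 55% in size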
Target sequence (P08659 whole entry, looked up): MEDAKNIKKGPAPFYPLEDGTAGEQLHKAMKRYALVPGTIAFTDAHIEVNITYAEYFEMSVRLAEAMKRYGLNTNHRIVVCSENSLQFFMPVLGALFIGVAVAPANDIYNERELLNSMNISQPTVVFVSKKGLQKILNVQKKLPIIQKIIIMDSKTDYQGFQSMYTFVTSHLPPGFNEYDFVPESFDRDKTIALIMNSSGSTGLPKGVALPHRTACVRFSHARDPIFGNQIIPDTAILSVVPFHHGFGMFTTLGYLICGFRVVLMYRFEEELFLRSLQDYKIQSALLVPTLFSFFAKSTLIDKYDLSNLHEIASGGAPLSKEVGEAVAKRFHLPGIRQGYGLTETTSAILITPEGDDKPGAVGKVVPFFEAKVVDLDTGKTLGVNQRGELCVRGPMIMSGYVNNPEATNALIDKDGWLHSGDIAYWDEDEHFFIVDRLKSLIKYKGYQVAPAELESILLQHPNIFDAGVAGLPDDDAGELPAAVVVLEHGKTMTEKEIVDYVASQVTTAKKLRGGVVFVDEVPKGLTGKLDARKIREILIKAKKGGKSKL
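Biochemical qHTS of compounds, final roughly 60 µM downward over six points, against 10 nM purified firefly luciferase using Km concentrations of substrates (10 uM D-luciferin, 10 uM ATP) in Tris acetate pH 7.5 buffer; luminescence output.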
NPC1 prom act = qHTS Assay for NPC1 Promoter Activators; AID 485313, 2010; Potency, µM (series often up to 9.22 µM), for the others: at the top dose activation, hits mostly activators; 2.4% of 320,000 active; Huh7 NPC1 promoter luciferase reporter, 24 h; also: % of control where 0% means no effect; nearly all actives have a fitted effect of over 60% in size
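Cells: Huh7 expressing luciferase under the NPC1 promoter, 1500/well. Seeded 2 h, compound added, incubated 24 h at 37 °C. Luciferase reagent, 10 min ambient, then luminescence.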
An asterisk follows results filed as active; ? = inconclusive; · = no result given; ! = not confirmed by another sample; [ ] = another dose, or the depositor's remark. Calls follow the shape of the dose curve; as a rule, active = well fitted curve in the direction sought with a large enough effect; inconclusive = small, poorly fitted or top-dose-only effect, or another doubt; inactive = no such curve, though single readings can be large; an effect the other way counts as inactive or inconclusive. Potency is read from the fitted curve at half-maximal effect.

SMILES	SMN2 splice up	Luc counter	ELG1 genotoxic	Rab9 prom act	FLuc counter	NPC1 prom act
O=C(CCCN1C(=O)S/C(=C/C=C/c2ccccc2)C1=O)Nc1ccc(C(=O)O)cc1	·	·	7%	-4%	0%	1%
Cc1cccc(N/N=C/c2ccncc2)c1	·	·	?	?	15µM*	?
CN(Cc1ccccc1)S(=O)(=O)c1nnc(NC(=O)c2cccc(Cl)c2)s1	·	·	·	·	-18%	·
O=C(NCCc1csc(-c2cccnc2)n1)c1ccc(Cl)cc1	·	·	-3%	-1%	9.5µM*	-2%
COc1ccc(CNc2ccc(-c3ccccc3OC)nn2)cc1	6%	2%	1%	3%	-16%	11%
OCCNCc1c(OCc2ccc(Cl)cc2)ccc2ccccc12	·	·	4%	-3%	-1%	-4%
Cc1csc2nc(COC(=O)c3cccc(NC(=O)COc4ccccc4Cl)c3)cc(=O)n12	·	·	·	·	1.2µM*	·
Cn1cccc1C(=O)NC(=O)COC(=O)c1ccccc1O	35µM*	-8%	3%	-1%	0%	11%
NC(=O)C[C@H](N)C(N)=O	-8%[9.22 µM]	-4%[7.66 µM]	·	·	·	·
Cc1ccnc(NC(=O)c2cccc(S(=O)(=O)N3CCCC3)c2)c1	·	·	-1%	24%	-14%	14%
Cc1cccc(NC(=S)NC(=O)c2oc3ccccc3c2C)n1	·	·	?	1.4µM*	?	1.3µM*
COc1ccc(-c2cc(C(=O)Nc3cccc(O)c3)no2)cc1	·	·	?	4µM*	0.38µM*	?
C/C(=N\NC(=O)c1ccccc1)c1ccc(-n2ccnc2)cc1	·	·	1%	1%	-19%	1%
Cc1ccc(C(=O)O/N=C(\N)c2ccccn2)cc1C	·	·	0.33µM*	0.5µM*	0.095µM*	0.32µM*
OCCOCCNc1ncnc2c1cnn2-c1ccccc1	-18%	1%	-3%	?	?	2.2µM*
O=C(Oc1ccc2ccc(=O)oc2c1)c1ccccc1	·	·	3%	-1%	?	1%
COc1ccc(N2CCN(S(=O)(=O)c3c(C)[nH]c(=O)[nH]c3=O)CC2)cc1	·	·	·	·	2%	·
COc1cc(/C=N/Nc2ccc(Cl)nn2)cc(OC)c1O	·	·	4%	7%	13µM*	0%
O=C(Nc1ccccc1C(=O)OCc1cc(=O)n2c3c(sc2n1)CCCC3)c1ccccc1	·	·	·	·	4%	·
COc1ccccc1Oc1ccc(NC(=O)c2ccccc2)cc1	·	3%	4%	?	-1%	13%
Cc1cc(C)n(-c2ccc(C(=O)Nc3ccc(S(=O)(=O)N(C)C)cc3)cc2)n1	-68%	1%	-7%	0%	4%	-2%
COc1cc(/C=N\NC(=O)c2cccnc2)ccc1OC(=O)c1ccccc1Cl	·	·	14%	3%	11µM*	-1%
Oc1ccccc1-c1nnc(COc2ccccc2)o1	-4%	-4%	?	4%	15µM*	8%
CCC(Sc1nc2ccncc2[nH]1)C(=O)Nc1cc(Cl)ccc1C (configuration not stated)	-8%	·	-8%	1%	2%	-1%
COc1cc(C/C=C\c2ccccc2)c(OC)cc1O	-2%	1%	·	·	·	·
SMILES	SMN2 splice up	Luc counter	ELG1 genotoxic	Rab9 prom act	FLuc counter	NPC1 prom act
Cc1ccc(N2C(=O)c3ccccc3C2O)nc1 (configuration not stated)	0.56µM*	4.5µM*	?	0.28µM*	1.5µM*	?
COc1ccc(OC)c(/C=C2\SC(=S)N(N3CCOCC3)C2=O)c1	·	·	-1%	16%	-18%	-1%
c1ccc(Nc2nc(-c3cccs3)cs2)nc1	3.2µM*	-14%	?	?	0.76µM*	?
O=C(CN1C(=O)CCC1=O)Nc1nc(-c2ccc3ccccc3c2)cs1	27%	1%	14%	?	17µM*	26%
Clc1ccc(-c2nnc(-c3ccco3)o2)cc1	?	-12%	?	2.8µM*	12µM*	3.5µM*
O=C(Nc1ccc2ccccc2c1)c1ccc(Cl)cc1	·	·	0.92µM*	0.32µM*	0.54µM*	0.5µM*
O=C(CSc1nccn1Cc1ccc(Cl)cc1)NC1CCCC1	·	·	·	·	-6%	·
Cc1ccc(NC(=O)C2=C(O)CCn3c2nc2ccccc23)cc1	-16%	-4%	1%	8%	12µM*	17%
COc1ccc(CNc2ccc3c(c2)ncn3C)cc1OC	·	·	9%	15%	1%	-14%
CC(c1ccccc1F)n1cc(C(=O)NCCCc2nc3ccccc3[nH]2)nn1 (configuration not stated)	-12%	-1%	-2%	-4%	-1%	-2%
COc1cc(OC)cc(C(=O)Nc2nnc(SCC(=O)NCc3ccco3)s2)c1	·	·	?	?	?	20%
O=C(/C=C/c1ccco1)Nc1nc(-c2ccccn2)cs1	?	-3%	0%	?	21µM*	?
CCC(=O)Nc1cccc(C2=NOC3(C2)C[C@@H](C(N)=O)N(C(=O)COc2ccc(Cl)cc2)C3)c1 (some centres not stated)	·	·	3%	-4%	-4%	-5%
COc1cc(CNC(=O)c2sc3ncccc3c2-n2cccc2)cc(OC)c1OC	·	·	·	·	0%	·
CSc1ncc(Cl)c(C(=O)Nc2ccc(S(=O)(=O)Nc3nccc(C)n3)cc2)n1	14%	·	6.5µM*	1.4µM*	11µM*!	1.8µM*
Cc1ccc(C)c(Cn2c(=O)cc(C(F)(F)F)c3c(C)nn(C)c32)c1	·	·	·	·	-7%	·
Brc1ccc(-c2csc(N/N=C/c3ccco3)n2)cc1	?	1%	4%	?	?	?
Cc1csc(Nc2ccc(C(=O)O)cc2)n1	·	·	6%	16%	?	20%
CC(C)c1cc(C(=O)NCCc2ccccc2)no1	·	0%	?	2.2µM*	17µM*	3.2µM*
